The panel holds about 83,000 compounds, 20% with a hit somewhere; the sample as a whole holds those more often.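 Percent growth is the endpoint: 0 to 100 indicates growth inhibition (40 means 60% inhibition), 0 means no net growth, and negative values indicate cell death.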 The source made the active and inactive calls. How the source made its calls: active means growth percent below 10; inactive means the rest.
Key:
Experiment in all cases: NCI-60 one-dose screen, 48 h (100 = growth as untreated, 0 = no growth, -100 = all killed)
Settings in all cases: 10 µM unless noted
NCI-H23 lung = tested on: NCI-H23 lung
NCI-H226 lung = tested on: NCI-H226 lung
NCI-H322M lung = tested on: NCI-H322M lung
HOP-62 NSCLC = tested on: HOP-62 NSCLC
NCI-H460 lung = tested on: NCI-H460 lung
HOP-92 NSCLC = tested on: HOP-92 NSCLC
NCI-H522 lung = tested on: NCI-H522 lung
A549/ATCC NSCLC = tested on: A549/ATCC NSCLC
786-0 renal = tested on: 786-0 renal
COLO 205 colon = tested on: COLO 205 colon
DU-145 prostate = tested on: DU-145 prostate
K-562 leukemia = tested on: K-562 leukemia
MALME-3M melanoma = tested on: MALME-3M melanoma
MDA-MB-231 breast = tested on: MDA-MB-231 breast
SF-268 CNS = tested on: SF-268 CNS
SF-295 CNS = tested on: SF-295 CNS
SF-539 CNS = tested on: SF-539 CNS
M14 melanoma = tested on: M14 melanoma
RXF 393 renal = tested on: RXF 393 renal

Measured: growth

CC(=O)C(C(C)=O)C(c1ccccc1)C(C(C)=O)C(C)=O
inactive: NCI-H23 lung 98.6% | NCI-H226 lung 90.9% | NCI-H322M lung 99.7% | HOP-62 NSCLC 98.4% | NCI-H460 lung 105% | HOP-92 NSCLC 97.5% | NCI-H522 lung 91.7% | A549/ATCC NSCLC 89.3% | 786-0 renal 97.2% | COLO 205 colon 104% | DU-145 prostate 108% | K-562 leukemia 95.9% | MALME-3M melanoma 108% | MDA-MB-231 breast 97.5% | SF-268 CNS 108% | SF-295 CNS 96.7% | SF-539 CNS 101% | M14 melanoma 96.5%

Cc1ccccc1Nc1nc2nonc2nc1Nc1cccc(C)c1C
inactive: NCI-H23 lung 17.9% | NCI-H226 lung 48.6% | NCI-H322M lung 80.7% | HOP-62 NSCLC 72.1% | NCI-H460 lung 41.1% | HOP-92 NSCLC 22.5% | A549/ATCC NSCLC 27.4% | 786-0 renal 65.9% | COLO 205 colon 59.2% | DU-145 prostate 71.9% | K-562 leukemia 39.5% | MALME-3M melanoma 78.6% | MDA-MB-231 breast 72.7% | SF-268 CNS 72.8% | SF-295 CNS 41.5% | SF-539 CNS 88.1% | M14 melanoma 58.4%
active: NCI-H522 lung 3.35%

CC(C)[C@@H](C)/C=C/[C@@H](C)[C@H]1CCC2=C3C=CC4=CC(=O)CC[C@]4(C)[C@H]3CC[C@@]21C
inactive: NCI-H23 lung 96% | NCI-H226 lung 93.2% | NCI-H322M lung 93.9% | HOP-62 NSCLC 104% | NCI-H460 lung 107% | HOP-92 NSCLC 86.6% | NCI-H522 lung 67.2% | A549/ATCC NSCLC 77.4% | 786-0 renal 101% | COLO 205 colon 105% | DU-145 prostate 105% | K-562 leukemia 92.6% | MALME-3M melanoma 110% | MDA-MB-231 breast 105% | SF-268 CNS 98.9% | SF-295 CNS 94.9% | SF-539 CNS 106% | M14 melanoma 98.6%

Cc1sc2c(c1C)c(=O)nc1c(-c3nc(-c4ccccc4)cs3)n[nH]n12
inactive: NCI-H23 lung 91.9% | NCI-H226 lung 89.9% | NCI-H322M lung 101% | HOP-62 NSCLC 92.4% | NCI-H460 lung 96.2% | HOP-92 NSCLC 98.5% | NCI-H522 lung 94.3% | A549/ATCC NSCLC 93% | 786-0 renal 103% | COLO 205 colon 102% | DU-145 prostate 104% | K-562 leukemia 94.5% | MALME-3M melanoma 98.1% | MDA-MB-231 breast 93.3% | SF-268 CNS 96.2% | SF-295 CNS 88.7% | SF-539 CNS 96.3% | M14 melanoma 96.2%

Nc1c2c(c(O)c3c1=C(CO)C=N3)=NCCS2
active: NCI-H23 lung -43.9% | NCI-H226 lung -85.9% | NCI-H322M lung -96% | HOP-62 NSCLC -79.3% | NCI-H460 lung -60.5% | HOP-92 NSCLC -71.2% | NCI-H522 lung -46.4% | A549/ATCC NSCLC -72% | 786-0 renal -82.6% | COLO 205 colon -72.8% | DU-145 prostate -93% | K-562 leukemia -33.1% | MALME-3M melanoma -96.6% | MDA-MB-231 breast 2.38% | SF-268 CNS -47.9% | SF-295 CNS -94.5% | SF-539 CNS -95.8% | M14 melanoma -89.7%

CC[n+]1c(/C=C/C=C2\N(C)c3ccccc3C2(C)C)sc2ccccc21
active: NCI-H460 lung 7.56% | HOP-92 NSCLC -3.67% | NCI-H522 lung 9.12% | COLO 205 colon -59.2% | K-562 leukemia 2.44% | MDA-MB-231 breast 8.67% | SF-295 CNS -6.72%
inactive: NCI-H23 lung 20% | NCI-H226 lung 20% | NCI-H322M lung 25.6% | HOP-62 NSCLC 11.7% | A549/ATCC NSCLC 11.9% | 786-0 renal 14.8% | DU-145 prostate 20.3% | MALME-3M melanoma 13.6% | SF-268 CNS 25.6% | SF-539 CNS 19.9% | M14 melanoma 12.6%

O=C1CC(c2cccc(F)c2)c2c(n[nH]c2-c2ccc(Cl)cc2)N1 (stereo not drawn)
inactive: NCI-H23 lung 80.4% | NCI-H226 lung 80.7% | NCI-H322M lung 81.9% | HOP-62 NSCLC 65.7% | NCI-H460 lung 106% | HOP-92 NSCLC 83.6% | NCI-H522 lung 61.5% | A549/ATCC NSCLC 61.4% | 786-0 renal 89.7% | COLO 205 colon 104% | DU-145 prostate 102% | K-562 leukemia 96.4% | MALME-3M melanoma 99.4% | MDA-MB-231 breast 80.4% | SF-268 CNS 94.1% | SF-295 CNS 91.8% | SF-539 CNS 91.3% | M14 melanoma 100%

O=C(NO)c1ccc(Cn2c(=O)n(CCc3ccccc3)c(=O)c3ccccc32)cc1
inactive: NCI-H226 lung 48.1% | NCI-H322M lung 43.7% | HOP-62 NSCLC 31.1% | NCI-H460 lung 25.2% | HOP-92 NSCLC 66.8% | NCI-H522 lung 29.9% | A549/ATCC NSCLC 33.6% | 786-0 renal 45% | DU-145 prostate 30.5% | K-562 leukemia 35.4% | MDA-MB-231 breast 39% | RXF 393 renal 15.8% | SF-268 CNS 46.4% | SF-295 CNS 22.1% | SF-539 CNS 12.1% | M14 melanoma 22.2%
active: NCI-H23 lung 8.96% | COLO 205 colon 4.15%

CCN1/C(=C/C=C/c2n(-c3ccccc3)c3ccc(-c4nc5ccccc5s4)cc3[n+]2CC)N(c2ccccc2)c2ccc(-c3nc4ccccc4s3)cc21
inactive: NCI-H322M lung 14.5% | K-562 leukemia 10.2% | MDA-MB-231 breast 16.9%
active: NCI-H23 lung -0.899% | NCI-H226 lung 0.213% | HOP-62 NSCLC -7.25% | NCI-H460 lung -1.59% | HOP-92 NSCLC 1.91% | NCI-H522 lung -0.409% | A549/ATCC NSCLC 3.13% | 786-0 renal 3.99% | COLO 205 colon -5.05% | DU-145 prostate -47.9% | MALME-3M melanoma -44.5% | SF-268 CNS 9.74% | SF-295 CNS -30.4% | SF-539 CNS -13.7% | M14 melanoma -11.2%

COc1ccc2c(CCCCC(c3ccccc3)c3ccccc3)c3[n+](cc2c1OC)CCc1cc2c(cc1-3)OCO2
inactive: NCI-H322M lung 11.1%
active: NCI-H23 lung -66.5% | NCI-H226 lung -55% | HOP-62 NSCLC -42.7% | NCI-H460 lung -83% | HOP-92 NSCLC -72.7% | NCI-H522 lung -57.5% | A549/ATCC NSCLC -22.5% | 786-0 renal -75.8% | COLO 205 colon -77.3% | DU-145 prostate -80% | K-562 leukemia -7.74% | MALME-3M melanoma -80.9% | MDA-MB-231 breast -75.1% | SF-268 CNS -60.7% | SF-295 CNS -84.2% | SF-539 CNS -64.5% | M14 melanoma -76.1%

CCc1nc2ccc(Cc3ccc(C(=O)NO)cc3)cc2c(=O)n1CCc1ccccc1
active: NCI-H23 lung -67.9% | NCI-H226 lung -28.5% | HOP-62 NSCLC -43.4% | NCI-H460 lung 0.149% | HOP-92 NSCLC -29.5% | NCI-H522 lung -86.5% | A549/ATCC NSCLC -41.7% | 786-0 renal -58.3% | COLO 205 colon -69.7% | DU-145 prostate 2.78% | K-562 leukemia 1.5% | MDA-MB-231 breast -24% | RXF 393 renal -66.6% | SF-268 CNS -48.5% | SF-295 CNS -79.1% | SF-539 CNS -43.1% | M14 melanoma -63.8%
inactive: NCI-H322M lung 12.1%

CC(=O)Oc1ccccc1C(=O)N=C1[Se]CCN1C(=O)c1ccccc1OC(C)=O
active: NCI-H23 lung 0.294% | NCI-H226 lung -48.4% | NCI-H322M lung -21.7% | HOP-62 NSCLC -48.1% | NCI-H460 lung -7.43% | HOP-92 NSCLC -72.4% | NCI-H522 lung -6.48% | A549/ATCC NSCLC -52.6% | 786-0 renal -95.8% | COLO 205 colon -26.9% | DU-145 prostate -44.2% | K-562 leukemia 8.83% | MDA-MB-231 breast -22.2% | RXF 393 renal -72.5% | SF-268 CNS -77.1% | SF-295 CNS -67.6% | SF-539 CNS -79.4% | M14 melanoma -57.7%

COc1ccc(C2CC(=O)c3c(O)c(OC)c(OC)c(OC)c3O2)cc1O (stereo not drawn)
inactive: NCI-H23 lung 33.8% | NCI-H226 lung 89.2% | NCI-H322M lung 44.3% | HOP-62 NSCLC 61.9% | HOP-92 NSCLC 79.5% | NCI-H522 lung 13.1% | A549/ATCC NSCLC 28.7% | 786-0 renal 49% | COLO 205 colon 67.3% | DU-145 prostate 18.2% | K-562 leukemia 11.6% | MALME-3M melanoma 57.5% | MDA-MB-231 breast 17.1% | SF-268 CNS 44.6%
active: NCI-H460 lung 3.01% | SF-295 CNS 6.54% | SF-539 CNS -13% | M14 melanoma 7.68%

CCNCCNc1cc(-c2ccc(Cl)c(Cl)c2)c(C#N)c2nc3ccccc3n12
active: NCI-H23 lung -72.8% | NCI-H226 lung -74.2% | NCI-H322M lung -83.5% | HOP-62 NSCLC -75.6% | NCI-H460 lung -71.2% | HOP-92 NSCLC -85.8% | NCI-H522 lung -78.1% | A549/ATCC NSCLC -87.3% | 786-0 renal -84.8% | COLO 205 colon -83.7% | DU-145 prostate -93.7% | K-562 leukemia -65.3% | MDA-MB-231 breast -77.5% | RXF 393 renal -91% | SF-268 CNS -79.6% | SF-295 CNS -92.3% | SF-539 CNS -87.5% | M14 melanoma -73.8%

CCCCCCCC(=O)SCC/C=C/[C@@H]1CC(=O)NCc2cccc(n2)C2=N[C@@](C)(CS2)C(=O)N[C@@H](C(C)C)C(=O)N1
inactive: NCI-H23 lung 41.7% | NCI-H226 lung 68.9% | NCI-H322M lung 15.6% | HOP-62 NSCLC 12.3% | NCI-H460 lung 20% | HOP-92 NSCLC 38% | A549/ATCC NSCLC 15.4% | 786-0 renal 54% | DU-145 prostate 28.9% | K-562 leukemia 16% | MDA-MB-231 breast 21.9% | SF-268 CNS 53.6% | SF-539 CNS 48.6% | M14 melanoma 35.6%
active: NCI-H522 lung -1.71% | COLO 205 colon -41.6% | MALME-3M melanoma 2.46% | SF-295 CNS -1.52%

COc1cnc2c(c1)C(=O)c1c-2n(CCCNC2=NCCS2)c(=O)c2cc(Cl)ccc12
active: NCI-H23 lung -52.4% | NCI-H322M lung -43.9% | HOP-62 NSCLC -78.9% | NCI-H460 lung -80.3% | NCI-H522 lung -64.7% | A549/ATCC NSCLC -89.6% | 786-0 renal -96.7% | COLO 205 colon -74.3% | DU-145 prostate -76.7% | K-562 leukemia -58.3% | MDA-MB-231 breast -70.7% | SF-268 CNS -49.4% | SF-295 CNS -93.5% | SF-539 CNS -84.4% | M14 melanoma -70.3%
inactive: NCI-H226 lung 46.9% | HOP-92 NSCLC 77.6% | RXF 393 renal 39%

— PubChem BioAssay (NCI)
